Reference: ChEMBL document CHEMBL1961873, “Compounds: GSK PKIS; Assays: Nanosyn kinase panel” (2012)
Several values for one entry are separate records, joined by “and”; a condition that tells them apart may be missing. Equal values may be shown once.

Molecular target: Hepatocyte growth factor receptor (Homo sapiens) (UniProt P08581);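 note: each value is an averaged inhibition figure for MET, taken as the mean across measurements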
Conditions: at 1 µM

Chain of Hepatocyte growth factor receptor (Homo sapiens) (P08581 whole entry): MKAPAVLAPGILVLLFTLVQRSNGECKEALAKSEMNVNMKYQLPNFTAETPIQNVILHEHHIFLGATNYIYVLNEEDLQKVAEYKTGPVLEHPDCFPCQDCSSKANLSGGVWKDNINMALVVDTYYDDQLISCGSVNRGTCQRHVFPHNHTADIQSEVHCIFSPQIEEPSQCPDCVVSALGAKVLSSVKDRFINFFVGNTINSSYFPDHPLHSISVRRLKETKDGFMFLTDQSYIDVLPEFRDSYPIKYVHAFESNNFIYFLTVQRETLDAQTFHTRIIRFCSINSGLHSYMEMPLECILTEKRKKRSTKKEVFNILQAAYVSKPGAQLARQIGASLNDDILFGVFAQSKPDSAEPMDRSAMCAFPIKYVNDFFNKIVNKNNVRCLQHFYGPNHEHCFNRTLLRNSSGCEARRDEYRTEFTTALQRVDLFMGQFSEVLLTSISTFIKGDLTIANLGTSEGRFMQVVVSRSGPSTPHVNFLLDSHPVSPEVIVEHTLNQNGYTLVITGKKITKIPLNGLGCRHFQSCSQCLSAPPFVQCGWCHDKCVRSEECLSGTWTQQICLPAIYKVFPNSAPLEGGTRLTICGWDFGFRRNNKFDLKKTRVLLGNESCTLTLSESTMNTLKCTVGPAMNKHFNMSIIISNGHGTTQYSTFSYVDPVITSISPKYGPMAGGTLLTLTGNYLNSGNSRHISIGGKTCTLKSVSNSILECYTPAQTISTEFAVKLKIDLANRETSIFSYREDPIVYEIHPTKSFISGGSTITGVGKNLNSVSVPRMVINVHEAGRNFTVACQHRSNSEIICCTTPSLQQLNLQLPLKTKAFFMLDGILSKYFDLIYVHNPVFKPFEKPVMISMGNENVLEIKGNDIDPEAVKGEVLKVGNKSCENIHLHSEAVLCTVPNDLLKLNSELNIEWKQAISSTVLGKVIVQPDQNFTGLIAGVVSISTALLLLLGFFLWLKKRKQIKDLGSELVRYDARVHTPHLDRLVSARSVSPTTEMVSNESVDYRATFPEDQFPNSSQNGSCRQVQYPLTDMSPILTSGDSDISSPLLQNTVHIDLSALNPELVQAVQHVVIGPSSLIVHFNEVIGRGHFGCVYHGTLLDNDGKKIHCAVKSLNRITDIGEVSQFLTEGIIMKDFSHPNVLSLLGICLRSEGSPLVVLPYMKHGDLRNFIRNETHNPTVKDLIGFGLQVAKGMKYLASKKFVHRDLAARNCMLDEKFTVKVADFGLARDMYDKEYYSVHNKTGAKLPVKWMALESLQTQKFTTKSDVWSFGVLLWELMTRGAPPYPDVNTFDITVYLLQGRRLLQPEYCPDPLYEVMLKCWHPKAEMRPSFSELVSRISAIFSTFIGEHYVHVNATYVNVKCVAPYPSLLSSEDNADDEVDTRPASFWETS

First: CCCNc1cccc(-n2ncc3c(N/N=C/c4ccncc4)ncnc32)c1
Second: COc1cccc(-n2ncc3c(N/N=C/c4ccc(C(=O)NCCN(C)C)cc4)ncnc32)c1
The inhibition of the first is lower: 49% for the first, 55.7% for the second.

Compared with `Cc1nnc(-c2cccc(-c3ccc(C(=O)NCC4CC4)cc3)c2)o1`, `Cc1ccc(-c2cc3c(NC(=O)C4CC4)ncnc3o2)cc1` is lower in inhibition: 7.87% for the first, 4.06% for the second.

First: Cc1cc(O)cc(C)c1/C=C/c1cncc(C(=O)OC(C)(C)C)c1
Second: CC1=C(C(=O)Nc2ccc3[nH]nc(C)c3c2)C(c2ccc(C(F)(F)F)cc2)CC(=O)N1 (configuration not stated)
The inhibition of the first is lower: 5.5% for the first, 17.3% for the second.

First: COc1ccc(Nc2ncc(-c3ccccc3)o2)cc1OC
Second: CS(=O)(=O)Nc1ccc(-c2cc(-c3ccccc3)cc(C(N)=O)c2N)cc1
The inhibition of the first is lower: 1.69% for the first, 2.34% for the second.

Compared with `COC(=O)Nc1nc2ccc(Oc3ccc(NC(=O)Nc4cc(C(F)(F)F)ccc4F)cc3)cc2s1`, `COC(=O)Nc1nc2cc(Oc3ccc(NC(=O)Nc4ccccc4)cc3)ccc2[nH]1` is lower in inhibition: 34.6% for the first, 18.7% for the second.

First: O=C1Nc2ccccc2/C1=C1\CCc2cc(O)ccc21
Second: COc1c(C(N)=O)cc(-c2ccc(Cl)cc2)cc1-c1ccc(S(N)(=O)=O)cc1
The inhibition of the first is higher: 10.1% for the first, 5.98% for the second.

First: O=C(Nc1n[nH]c2nnc(-c3cccnc3)cc12)C1CC1
Second: CCN1CCC(C(=O)Nc2n[nH]c3nnc(-c4cccc(F)c4F)cc23)CC1
The inhibition of the first is lower: 0.68% for the first, 2.58% for the second.

Going from `c1cnn2ncc(-c3ccnc(NCCCN4CCOCC4)n3)c2c1` to `COc1cccc(Nc2nccc(-c3cnn4ncccc34)n2)c1`, the inhibition rises from 0.15% to 12.1%.

Going from `Cc1c2ccc(N(C)c3ccnc(Nc4cccc(S(N)(=O)=O)c4)n3)cc2nn1C` to `Fc1ccc(Nc2nccc(-c3c(-c4ccc(C(F)(F)F)cc4)nn4ncccc34)n2)cc1F`, the inhibition falls from 28.1% to 4.74%.

First: CNC(=O)c1sc(-n2cnc3cc(OC)c(OC)cc32)cc1OCc1ccccc1C(F)(F)F
Second: CNC(=O)c1ncccc1Nc1nc(Nc2cc3c(cc2OC)CCCN3C(=O)CN(C)C)nc2[nH]ccc12
The inhibition of the first is lower: 3.89% for the first, 10.1% for the second.

Going from `c1ccc(-c2n[nH]cc2-c2ccnc(-c3ccc(OCCn4ccnc4)cc3)c2)nc1` to `CS(=O)(=O)CCNCc1ccoc1-c1ccc2ncnc(Nc3ccc(OCc4ccccc4)cc3)c2c1`, the inhibition rises from 0.98% to 4.88%.

Compared with `CCn1c(-c2nonc2N)nc2cncc(C(=O)NCCNC)c21`, `NC(=O)c1ccc2c(-c3ccnc(NCCCO)n3)c(-c3ccc(F)cc3)nn2c1` is higher in inhibition: 4.45% for the first, 15.1% for the second.

Compared with `CS(=O)(=O)CCNCc1ccc(-c2ccc3ncnc(Nc4ccc(OCc5ccccc5)cc4)c3c2)o1`, `O=C(O[C@H]1CN[C@H](C#Cc2cc3ncnc(Nc4ccc5c(ccn5Cc5cc(F)ccc5F)c4)c3s2)C1)N1CCOCC1` is higher in inhibition: 4.43% for the first, 10.8% for the second.

Compared with `CC1(C)CC(n2cnc(-c3ccc(F)cc3)c2-c2ccnc(N)n2)CC(C)(C)N1`, `COc1cc(N2CCN(C(C)C)CC2)ccc1Nc1nc(Nc2cccc3ncccc23)c2cc[nH]c2n1` is lower in inhibition: 5.56% for the first, -1.9% for the second.

`Nc1nonc1-c1nc2cnccc2n1C1CC1` was tested, and the inhibition was 7.09% and 3.3%.
`Nc1nccc(-c2c(-c3ccc(F)cc3)ncn2C2CCNCC2)n1` was tested, and the inhibition was -2.98% and 4.72%.
`CN1CCC(C(=O)Nc2n[nH]c3nc(-c4ccc(O)cc4)c(Br)cc23)CC1` was tested, and the inhibition was 14.2% and 6.92%.

Molecular target: T1, Muscle, skeletal receptor tyrosine-protein kinase (Homo sapiens) (UniProt O15146);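 note: values are mean inhibition of MuSK from the GSK PKIS kinase screening panel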
T1 sequence (whole entry): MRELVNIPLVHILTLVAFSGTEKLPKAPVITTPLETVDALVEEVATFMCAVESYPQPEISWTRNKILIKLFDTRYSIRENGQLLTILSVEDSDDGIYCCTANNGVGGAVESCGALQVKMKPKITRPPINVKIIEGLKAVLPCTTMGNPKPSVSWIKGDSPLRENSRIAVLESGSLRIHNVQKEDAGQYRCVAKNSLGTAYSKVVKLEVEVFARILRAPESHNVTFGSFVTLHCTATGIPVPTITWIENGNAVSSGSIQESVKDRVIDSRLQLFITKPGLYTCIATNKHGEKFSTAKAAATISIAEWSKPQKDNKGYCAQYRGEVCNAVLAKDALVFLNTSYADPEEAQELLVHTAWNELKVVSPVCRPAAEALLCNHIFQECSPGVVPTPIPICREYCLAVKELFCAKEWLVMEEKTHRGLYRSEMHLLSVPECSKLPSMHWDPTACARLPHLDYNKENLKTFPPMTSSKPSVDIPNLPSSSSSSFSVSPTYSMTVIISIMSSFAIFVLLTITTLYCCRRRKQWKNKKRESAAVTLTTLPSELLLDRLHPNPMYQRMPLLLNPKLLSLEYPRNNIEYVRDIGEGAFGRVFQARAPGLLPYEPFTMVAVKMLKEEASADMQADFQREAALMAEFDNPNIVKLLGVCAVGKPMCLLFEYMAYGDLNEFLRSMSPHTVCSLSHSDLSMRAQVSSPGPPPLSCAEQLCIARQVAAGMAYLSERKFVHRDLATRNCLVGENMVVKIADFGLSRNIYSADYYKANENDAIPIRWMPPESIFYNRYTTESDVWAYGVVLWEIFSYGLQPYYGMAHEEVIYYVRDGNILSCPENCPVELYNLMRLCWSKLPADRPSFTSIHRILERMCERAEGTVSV
Conditions: at 0.1 µM

First: CCCNc1cccc(-n2ncc3c(N/N=C/c4ccncc4)ncnc32)c1
Second: COc1cccc(-n2ncc3c(N/N=C/c4ccc(C(=O)NCCN(C)C)cc4)ncnc32)c1
The inhibition of the first is lower: 8.51% for the first, 40.4% for the second.

First: Cc1nnc(-c2cccc(-c3ccc(C(=O)NCC4CC4)cc3)c2)o1
Second: Cc1ccc(-c2cc3c(NC(=O)C4CC4)ncnc3o2)cc1
The inhibition of the first is higher: 2.8% for the first, 2.65% for the second.

Going from `Cc1cc(O)cc(C)c1/C=C/c1cncc(C(=O)OC(C)(C)C)c1` to `CC1=C(C(=O)Nc2ccc3[nH]nc(C)c3c2)C(c2ccc(C(F)(F)F)cc2)CC(=O)N1` (configuration not stated), the inhibition rises from 3.21% to 5.25%.

Compared with `COc1ccc(Nc2ncc(-c3ccccc3)o2)cc1OC`, `CS(=O)(=O)Nc1ccc(-c2cc(-c3ccccc3)cc(C(N)=O)c2N)cc1` is lower in inhibition: 2.37% for the first, 1.31% for the second.

First: COC(=O)Nc1nc2ccc(Oc3ccc(NC(=O)Nc4cc(C(F)(F)F)ccc4F)cc3)cc2s1
Second: COC(=O)Nc1nc2cc(Oc3ccc(NC(=O)Nc4ccccc4)cc3)ccc2[nH]1
The inhibition of the first is higher: 76.3% for the first, 3.96% for the second.

Going from `O=C1Nc2ccccc2/C1=C1\CCc2cc(O)ccc21` to `COc1c(C(N)=O)cc(-c2ccc(Cl)cc2)cc1-c1ccc(S(N)(=O)=O)cc1`, the inhibition falls from 5.49% to 2.39%.

Compared with `O=C(Nc1n[nH]c2nnc(-c3cccnc3)cc12)C1CC1`, `CCN1CCC(C(=O)Nc2n[nH]c3nnc(-c4cccc(F)c4F)cc23)CC1` is higher in inhibition: -0.19% for the first, 1.86% for the second.

First: c1cnn2ncc(-c3ccnc(NCCCN4CCOCC4)n3)c2c1
Second: COc1cccc(Nc2nccc(-c3cnn4ncccc34)n2)c1
The inhibition of the first is lower: 2.04% for the first, 2.83% for the second.

First: Cc1c2ccc(N(C)c3ccnc(Nc4cccc(S(N)(=O)=O)c4)n3)cc2nn1C
Second: Fc1ccc(Nc2nccc(-c3c(-c4ccc(C(F)(F)F)cc4)nn4ncccc34)n2)cc1F
The inhibition of the first is higher: 2.38% for the first, 2.34% for the second.

Compared with `CNC(=O)c1sc(-n2cnc3cc(OC)c(OC)cc32)cc1OCc1ccccc1C(F)(F)F`, `CNC(=O)c1ncccc1Nc1nc(Nc2cc3c(cc2OC)CCCN3C(=O)CN(C)C)nc2[nH]ccc12` is higher in inhibition: 2.71% for the first, 5.51% for the second.

First: c1ccc(-c2n[nH]cc2-c2ccnc(-c3ccc(OCCn4ccnc4)cc3)c2)nc1
Second: CS(=O)(=O)CCNCc1ccoc1-c1ccc2ncnc(Nc3ccc(OCc4ccccc4)cc3)c2c1
The inhibition of the first is lower: 0.34% for the first, 1.36% for the second.

Going from `CCn1c(-c2nonc2N)nc2cncc(C(=O)NCCNC)c21` to `NC(=O)c1ccc2c(-c3ccnc(NCCCO)n3)c(-c3ccc(F)cc3)nn2c1`, the inhibition falls from 5.69% to 3.34%.

First: CS(=O)(=O)CCNCc1ccc(-c2ccc3ncnc(Nc4ccc(OCc5ccccc5)cc4)c3c2)o1
Second: O=C(O[C@H]1CN[C@H](C#Cc2cc3ncnc(Nc4ccc5c(ccn5Cc5cc(F)ccc5F)c4)c3s2)C1)N1CCOCC1
The inhibition of the first is lower: 2.69% for the first, 2.87% for the second.

Going from `CC1(C)CC(n2cnc(-c3ccc(F)cc3)c2-c2ccnc(N)n2)CC(C)(C)N1` to `COc1cc(N2CCN(C(C)C)CC2)ccc1Nc1nc(Nc2cccc3ncccc23)c2cc[nH]c2n1`, the inhibition rises from 0.69% to 5.11%.

With `Nc1nonc1-c1nc2cnccc2n1C1CC1` the inhibition was 4.75% and 1.45%.
In the case of `Nc1nccc(-c2c(-c3ccc(F)cc3)ncn2C2CCNCC2)n1`, the inhibition is reported as -3.15% and 1.87%.
With `CN1CCC(C(=O)Nc2n[nH]c3nc(-c4ccc(O)cc4)c(Br)cc23)CC1` the inhibition was 2.28% and 1.53%.
